Source: the supplement of paper PMC6089552
Screen size: about 3,200 compounds; about 300 (9.4%) showed activity. What follows is part of a selection rich in actives, with near analogues and random picks from the rest.

Tested on: A673/TR/shEF
Experiment: cell viability (LOESS-normalised, relative to median of negative controls) (log2 ratio); higher = more viable cells (less compound effect), active = hit call of the paper (over 3 MAD below the median)
Conditions: treatment time: 72 h
Procedure, shortened: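 A673/TR/shEF Ewing sarcoma cells (1,500 per well, 384-well plates) were grown with or without doxycycline to induce EWS-FLI1 shRNA knockdown, starting 24 h before compounds. Library compounds at two or more concentrations, with DMSO controls, were added for three days. Cell viability was read by CellTiter-Glo luminescence on an Envision reader, then LOESS-corrected per plate, divided by the median of negative controls and log2-transformed. Hits were wells at least three median absolute deviations from the median of all screened wells.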

[1] = 0.25 µM, library screen: screen2, EWS-FLI1 expression: high (no doxycycline)
[2] = 0.25 µM, library screen: screen2, EWS-FLI1 expression: low (doxycycline-induced shRNA knockdown)
[3] = 2.5 µM, library screen: screen2, EWS-FLI1 expression: high (no doxycycline)
[4] = 2.5 µM, library screen: screen2, EWS-FLI1 expression: low (doxycycline-induced shRNA knockdown)
[5] = 0.25 µM, library screen: screen1, EWS-FLI1 expression: high (no doxycycline)
[6] = 0.25 µM, library screen: screen1, EWS-FLI1 expression: low (doxycycline-induced shRNA knockdown)
[7] = 2.5 µM, library screen: screen1, EWS-FLI1 expression: high (no doxycycline)
[8] = 2.5 µM, library screen: screen1, EWS-FLI1 expression: low (doxycycline-induced shRNA knockdown)
[9] = 0.025 µM, library screen: screen1, EWS-FLI1 expression: high (no doxycycline)
[10] = 0.025 µM, library screen: screen1, EWS-FLI1 expression: low (doxycycline-induced shRNA knockdown)
[11] = 25 µM, library screen: screen1, EWS-FLI1 expression: high (no doxycycline)
[12] = 25 µM, library screen: screen1, EWS-FLI1 expression: low (doxycycline-induced shRNA knockdown)
[13] = 0.103 µM, library screen: screen3, EWS-FLI1 expression: high (no doxycycline)
[14] = 0.103 µM, library screen: screen3, EWS-FLI1 expression: low (doxycycline-induced shRNA knockdown)
[15] = 0.308 µM, library screen: screen3, EWS-FLI1 expression: high (no doxycycline)
[16] = 0.308 µM, library screen: screen3, EWS-FLI1 expression: low (doxycycline-induced shRNA knockdown)
[17] = 0.926 µM, library screen: screen3, EWS-FLI1 expression: high (no doxycycline)
[18] = 0.926 µM, library screen: screen3, EWS-FLI1 expression: low (doxycycline-induced shRNA knockdown)
[19] = 2.8 µM, library screen: screen3, EWS-FLI1 expression: high (no doxycycline)
[20] = 2.8 µM, library screen: screen3, EWS-FLI1 expression: low (doxycycline-induced shRNA knockdown)
[21] = 8.3 µM, library screen: screen3, EWS-FLI1 expression: high (no doxycycline)
[22] = 8.3 µM, library screen: screen3, EWS-FLI1 expression: low (doxycycline-induced shRNA knockdown)
[23] = 25 µM, library screen: screen3, EWS-FLI1 expression: high (no doxycycline)
[24] = 25 µM, library screen: screen3, EWS-FLI1 expression: low (doxycycline-induced shRNA knockdown)

Measured: cell viability (log2)

CC(=O)[C@H]1CCC2C3CC=C4C[C@@H](OS(=O)(=O)O)CC[C@]4(C)C3CC[C@@]21C (stereo partly specified)
inactive: [1] 0.147 | [2] 0.0952 | [3] 0.0185 | [4] -0.0104

COc1ccc(-c2coc3c(OC)c(OC)cc(OC)c3c2=O)cc1
inactive: [5] 0.0837 | [6] 0.0693 | [7] 0.102 | [8] 0.078

CCOc1ccccc1N1C(=O)c2cccc3cccc(c23)C1=O
inactive: [5] 0.0619 | [6] 0.0408 | [7] 0.058 | [8] 0.0712

Cc1ccc(-c2nn(C(C)(C)C)c3ncnc(N)c23)cc1
inactive: [9] 0.00835 | [10] -0.00557 | [5] 0.0184 | [6] 0.0452 | [7] -0.0765 | [8] 0.104 | [12] -0.07
active: [11] -0.108

CC(C)(C)n1nc(-c2ccc(Cl)cc2)c2c(N)ncnc21
active: [7] -0.388 | [11] -0.453
inactive: [9] 0.227 | [10] -0.0277 | [5] 0.174 | [6] 0.0475 | [8] 0.0249 | [12] -0.00123

C=CC(=O)N1CCC[C@@H](n2nc(-c3ccc(Oc4ccccc4)cc3)c3c(N)ncnc32)C1
inactive: [13] -0.0901 | [14] 0.0229 | [15] -0.0466 | [16] 0.0297 | [17] 0.021 | [18] 0.0235 | [19] -0.0315 | [20] 0.0823 | [21] -0.0558 | [22] 0.16 | [23] -0.158 | [24] 0.0664

CCc1nc(N)nc(N)c1-c1ccc(Cl)cc1
inactive: 0.025 µM, library screen: screen2, EWS-FLI1 expression: high (no doxycycline) 0.129 | 0.025 µM, library screen: screen2, EWS-FLI1 expression: low (doxycycline-induced shRNA knockdown) 0.0541 | [13] 0.0417 | [14] 0.0477 | [5] 0.0408 | [6] 0.123 | [1] 0.112 | [2] 0.0163 | [15] 0.0837 | [16] 0.135 | [17] 0.0823 | [18] 0.107 | [7] 0.0817 | [8] 0.0354 | [3] 0.122 | [4] 0.129 | [19] 0.0808 | [20] 0.046 | [21] 0.0995 | [22] 0.0615 | 25 µM, library screen: screen2, EWS-FLI1 expression: high (no doxycycline) 0.0523 | 25 µM, library screen: screen2, EWS-FLI1 expression: low (doxycycline-induced shRNA knockdown) -0.0463 | [23] 0.153 | [24] 0.146

CC(=O)Oc1cc2c(c(C)c1OC(C)=O)CC=C1[C@@]2(C)CC[C@@]2(C)[C@@H]3C[C@](C)(C(=O)O)CC[C@]3(C)CC[C@]12C
inactive: [5] 0.0258 | [6] 0.000386 | [7] 0.0381 | [8] 0.209

CCN1CCN(CC(O)COc2cc(C)c(Cl)c(C)c2)CC1 (stereo unspecified)
inactive: [5] 0.082 | [6] 0.0372 | [7] 0.096 | [8] 0.29

CCCCCCCCCC(=O)N[C@@H](Cc1c[nH]c2ccccc12)C(=O)N[C@@H](CC(N)=O)C(=O)N[C@@H](CC(=O)O)C(=O)NC1C(=O)NCC(=O)N[C@@H](CCCN)C(=O)N[C@@H](CC(=O)O)C(=O)N[C@H](C)C(=O)N[C@@H](CC(=O)O)C(=O)NCC(=O)N[C@H](CO)C(=O)N[C@@H](C(C)CC(=O)O)C(=O)N[C@@H](CC(=O)c2ccccc2N)C(=O)OC1C (stereo partly specified)
inactive: [13] -0.000338 | [14] -0.000608 | [15] 0.0186 | [16] 0.0343 | [17] 0.103 | [18] 0.0444 | [19] 0.0611 | [20] 0.0124 | [21] 0.0568 | [22] 0.116 | [23] -0.0118 | [24] -0.0633

COc1cc(OC)cc(C(CNc2ncnc3c2ncn3C2O[C@H](CO)[C@@H](O)[C@H]2O)c2ccccc2C)c1 (stereo partly specified)
inactive: [1] 0.151 | [2] 0.0311 | [3] 0.147 | [4] 0.121

C#CCCCCCCCCCCC[C@@H](O)C[C@@H](O)COC(C)=O
inactive: [5] 0.145 | [6] 0.0417 | [7] 0.08 | [8] 0.0325

COc1ccc(CN2CCN(Cc3ccccc3C(F)(F)F)CC2)c(OC)c1OC
inactive: [5] -0.00682 | [6] 0.0327 | [7] 0.087 | [8] 0.144

CC=C(C)C(=O)OC1Cc2c(ccc3ccc(=O)oc23)OC1(C)C (stereo unspecified)
inactive: [5] 0.052 | [6] 0.0529 | [7] 0.186 | [8] 0.0456

CCCCCCCCCCCCCCCCCCOCC(O)CO (stereo unspecified)
inactive: [5] 0.0496 | [6] 0.117 | [7] 0.142 | [8] 0.0249

COc1ccc2c(c1)OCC(Cc1ccc(OC)c(OC(C)=O)c1)C2=O (stereo unspecified)
active: [7] -0.246
inactive: [5] 0.0793 | [6] -0.0163 | [8] -0.0188

COc1ccc2c(c1)OC[C@@H](Cc1ccc(OC)c(OC)c1)C2=O
inactive: [5] -0.018 | [6] 0.0264 | [7] 0.11 | [8] 0.0741

COc1ccc2c(c1)OC[C@@H](Cc1ccc(OC)c(OC)c1)[C@@H]2O
inactive: [5] 0.137 | [6] -0.0181 | [7] 0.209 | [8] 0.0843

Oc1cc(O)c2c(c1)O[C@H](c1cc(O)c(O)c(O)c1)[C@H](O)[C@H]2c1c(O)cc(O)c2c1O[C@H](c1cc(O)c(O)c(O)c1)[C@H](O)[C@H]2c1c(O)cc(O)c2c1O[C@H](c1cc(O)c(O)c(O)c1)[C@H](O)C2
inactive: [5] -0.0224 | [6] 0.066 | [7] 0.107 | [8] 0.0716

OC[C@H]1O[C@@H](O[C@H]2[C@H](O)[C@@H](O)C(O)O[C@@H]2CO)[C@H](O)[C@@H](O)[C@@H]1O (stereo partly specified)
inactive: [5] -0.0294 | [6] 0.0659 | [7] 0.116 | [8] 0.0995

CC(C)(C)C(=O)OCOP(=O)(COCCn1cnc2c(N)ncnc21)OCOC(=O)C(C)(C)C
inactive: [13] -0.0455 | [14] 0.0657 | [15] -0.0326 | [16] 0.0345 | [17] -0.105 | [18] -0.0287 | [20] -0.0209 | [22] -0.0516
active: [19] -0.371 | [21] -0.686 | [23] -1.44 | [24] -0.304

C[C@H](Cn1cnc2c(N)ncnc21)OCP(=O)(O)O
inactive: [13] 0.0857 | [14] 0.09 | [1] 0.128 | [2] 0.113 | [15] 0.00908 | [16] 0.0155 | [17] 0.0338 | [18] 0.0939 | [3] 0.189 | [4] 0.0365 | [19] 0.0533 | [20] 0.0269 | [21] -0.0007 | [22] 0.0852 | [23] 0.0436 | [24] 0.126

Nc1ncnc2c1ncn2[C@@H]1O[C@H](COP(=O)(O)O)[C@@H](O)[C@H]1O
inactive: [5] 0.101 | [6] -0.0633 | [7] 0.171 | [8] 0.117

CC1CCC(O)C/C1=C/C=C1\CCCC2(C)C1CCC2C(C)/C=C/C(C)C(C)C (stereo unspecified)
inactive: [5] 0.0469 | [6] 0.0169 | [7] 0.0774 | [8] 0.0401

COc1cc(C2NC(=O)NC(C)=C2C(=O)Nc2cccc(Cl)c2)cc(OC)c1OC (stereo unspecified)
inactive: [5] 0.0796 | [6] 0.0843 | [7] 0.0754 | [8] -0.0585

O[Si](CCCN1CCCCC1)(c1ccc(F)cc1)C1CCCCC1 (stereo unspecified)
inactive: [1] 0.132 | [2] 0.0854 | [3] 0.109 | [4] 0.178

Cc1c(NC(=O)Nc2ccc3ccccc3c2)c(=O)n(-c2ccccc2)n1C
inactive: [5] 0.0897 | [6] 0.113 | [7] 0.056 | [8] 0.16

Cc1nc2ccccn2c(=O)c1CCN1CCC(C(=O)c2ccc(F)cc2)CC1
inactive: [5] 0.119 | [6] 0.184 | [1] 0.229 | [2] 0.127 | [7] 0.124 | [8] 0.101 | [3] 0.243 | [4] 0.107

CC1(C)C(=O)N(CCN2CCC(C(=O)c3ccc(F)cc3)CC2)c2ccccc21
inactive: [13] -0.034 | [14] 0.0315 | [1] 0.081 | [2] 0.0775 | [15] 0.05 | [16] 0.0455 | [17] 0.00913 | [18] 0.0245 | [3] 0.0771 | [4] 0.0581 | [19] -0.0171 | [20] 0.0924 | [21] -0.00458 | [22] 0.0164 | [23] 0.0894 | [24] 0.0236

O=C(c1ccc(F)cc1)C1CCN(CCn2c(=O)[nH]c3ccccc3c2=O)CC1
active: [1] -0.282 | [2] -0.245 | [3] -2.12 | [4] -2.83

COc1ccc2c(c1)CC[C@@H]1[C@@H]2CC[C@]2(C)[C@@H](NCCCCCCN3C(=O)CCC3=O)CC[C@@H]12
inactive: [1] 0.149 | [2] 0.104 | [3] 0.246 | [4] 0.108

COc1cccc2c(C)cc(=O)[nH]c12
inactive: [5] 0.0638 | [6] 0.0801 | [7] 0.144 | [8] 0.0702

C[C@@H]1CCC2[C@@H](C)[C@@H](O)O[C@@H]3OC4(C)CC[C@@H]1[C@@]23OO4 (stereo partly specified)
inactive: [5] 0.104 | [6] 0.00583 | [7] 0.029 | [8] -0.122

CN(C)c1ccc(C=C2SC(=S)N(c3ccc(F)cc3)C2=O)cc1
inactive: [5] 0.0645 | [6] 0.154 | [7] 0.09 | [8] 0.192
